{
  "source": "paper PMC7862700",
  "about": "“An all-to-all approach to the identification of sequence-specific readers for epigenetic DNA modifications on cytosine”",
  "experiment_in_all_cases": "DAPPL (digital affinity profiling via proximity ligation, sequencing); 10 mM Tris-HCl pH 7.5, 50 mM NaCl, 1 mM DTT, 4% glycerol, room temperature, 30 min; GST-TFs on glutathione beads, 16-mer random dsDNA library, 0.1% formaldehyde crosslink after washing; high values mean tight binding",
  "key": {"FEV": {"biological_target": "T1, FEV (Homo sapiens, UniProt Q99581 1-238)", "T1 sequence": "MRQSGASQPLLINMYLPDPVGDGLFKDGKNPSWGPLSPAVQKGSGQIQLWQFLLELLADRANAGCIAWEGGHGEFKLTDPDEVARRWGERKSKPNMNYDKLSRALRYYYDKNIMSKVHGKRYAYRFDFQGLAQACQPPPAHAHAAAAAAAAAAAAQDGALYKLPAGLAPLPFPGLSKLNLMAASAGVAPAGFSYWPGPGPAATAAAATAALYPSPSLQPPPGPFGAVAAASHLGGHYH", "conditions": "protein: recombinant; tags: N-terminal GST; dsDNA, one strand shown", "method_in_brief": "(§1)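 Each value of binding signal is a hexamer's read frequency for a factor divided by the same hexamer's frequency in the tag-only sample. Barcoded, bead-captured GST fusions of human transcription factors made in yeast were pooled with that sample and incubated with 200 nmole of a random double-stranded 16-mer DNA library in Tris/NaCl/DTT/glycerol buffer at room temperature for 30 min. Washing, 0.1% formaldehyde crosslinking, proximity ligation, PCR and Illumina NextSeq500 sequencing followed.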"}, "ETV5": {"biological_target": "ETV5 (Homo sapiens, UniProt P41161 1-510)", "sequence (P41161 whole entry)": "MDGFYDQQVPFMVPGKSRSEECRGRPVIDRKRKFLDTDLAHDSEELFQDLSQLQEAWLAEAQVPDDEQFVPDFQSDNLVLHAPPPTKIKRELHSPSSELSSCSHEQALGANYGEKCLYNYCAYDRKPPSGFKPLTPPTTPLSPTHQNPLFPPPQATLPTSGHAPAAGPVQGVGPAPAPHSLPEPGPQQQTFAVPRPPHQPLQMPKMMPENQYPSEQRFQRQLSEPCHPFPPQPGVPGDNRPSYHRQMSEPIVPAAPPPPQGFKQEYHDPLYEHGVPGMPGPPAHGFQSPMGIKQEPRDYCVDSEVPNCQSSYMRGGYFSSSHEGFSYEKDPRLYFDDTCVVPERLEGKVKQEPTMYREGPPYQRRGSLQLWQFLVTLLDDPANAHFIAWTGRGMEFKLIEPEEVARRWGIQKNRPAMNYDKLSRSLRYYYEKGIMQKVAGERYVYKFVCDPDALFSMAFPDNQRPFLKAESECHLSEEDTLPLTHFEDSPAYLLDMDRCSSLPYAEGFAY", "conditions": "protein: recombinant; tags: N-terminal GST; dsDNA, one strand shown", "method_in_brief": "as §1"}, "HSF1": {"biological_target": "HSF1 (Homo sapiens, UniProt Q00613 1-529)", "sequence (Q00613 whole entry)": "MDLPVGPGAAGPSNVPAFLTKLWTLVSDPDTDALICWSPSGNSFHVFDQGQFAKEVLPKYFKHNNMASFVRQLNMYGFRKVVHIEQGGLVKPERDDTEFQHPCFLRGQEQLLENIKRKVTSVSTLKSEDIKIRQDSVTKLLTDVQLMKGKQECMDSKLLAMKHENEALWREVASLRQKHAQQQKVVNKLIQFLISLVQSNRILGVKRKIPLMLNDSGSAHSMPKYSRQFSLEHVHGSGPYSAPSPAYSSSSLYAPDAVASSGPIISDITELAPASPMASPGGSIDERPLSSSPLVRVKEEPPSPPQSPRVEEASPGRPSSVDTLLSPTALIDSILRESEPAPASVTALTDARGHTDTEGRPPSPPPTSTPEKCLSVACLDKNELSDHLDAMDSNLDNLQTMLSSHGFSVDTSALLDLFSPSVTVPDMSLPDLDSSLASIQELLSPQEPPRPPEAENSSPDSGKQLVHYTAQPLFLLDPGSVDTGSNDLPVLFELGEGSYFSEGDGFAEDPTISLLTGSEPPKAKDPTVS", "conditions": "protein: recombinant; tags: N-terminal GST; chain copies: 3; dsDNA, one strand shown", "method_in_brief": "as §1"}, "SPIC": {"biological_target": "T2, SPIC (Homo sapiens, UniProt Q8N5J4 1-248)", "T2 sequence": "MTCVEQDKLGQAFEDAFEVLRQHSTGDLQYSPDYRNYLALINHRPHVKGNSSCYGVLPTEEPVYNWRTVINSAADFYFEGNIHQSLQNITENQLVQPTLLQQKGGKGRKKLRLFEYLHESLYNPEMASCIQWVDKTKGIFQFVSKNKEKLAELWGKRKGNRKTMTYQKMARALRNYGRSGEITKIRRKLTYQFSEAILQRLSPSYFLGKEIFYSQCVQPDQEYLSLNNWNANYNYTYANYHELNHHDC", "conditions": "protein: recombinant; tags: N-terminal GST; dsDNA, one strand shown", "method_in_brief": "as §1"}, "ELF4": {"biological_target": "ELF4 (Homo sapiens, UniProt Q99607 1-663)", "sequence (Q99607 whole entry)": "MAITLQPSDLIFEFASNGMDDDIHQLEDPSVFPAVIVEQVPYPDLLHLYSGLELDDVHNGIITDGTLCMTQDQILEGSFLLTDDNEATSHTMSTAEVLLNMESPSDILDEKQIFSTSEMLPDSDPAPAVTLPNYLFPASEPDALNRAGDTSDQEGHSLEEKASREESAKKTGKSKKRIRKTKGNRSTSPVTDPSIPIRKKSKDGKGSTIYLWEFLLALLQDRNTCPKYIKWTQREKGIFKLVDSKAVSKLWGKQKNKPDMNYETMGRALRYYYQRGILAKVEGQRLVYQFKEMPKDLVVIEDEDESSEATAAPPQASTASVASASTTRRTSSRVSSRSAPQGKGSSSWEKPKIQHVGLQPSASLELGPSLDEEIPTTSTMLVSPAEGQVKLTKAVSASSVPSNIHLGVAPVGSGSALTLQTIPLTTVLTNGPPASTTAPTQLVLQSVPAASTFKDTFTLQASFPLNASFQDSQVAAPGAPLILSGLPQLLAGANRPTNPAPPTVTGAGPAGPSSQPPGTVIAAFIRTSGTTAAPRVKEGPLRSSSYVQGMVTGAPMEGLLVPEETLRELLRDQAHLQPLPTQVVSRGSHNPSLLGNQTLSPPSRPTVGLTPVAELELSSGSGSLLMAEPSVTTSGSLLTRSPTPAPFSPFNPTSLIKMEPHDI", "conditions": "protein: recombinant; tags: N-terminal GST; dsDNA, one strand shown", "method_in_brief": "as §1"}, "ELK4": {"biological_target": "T3, ELK4 (Homo sapiens, UniProt P28324-2 1-405)", "T3 sequence": "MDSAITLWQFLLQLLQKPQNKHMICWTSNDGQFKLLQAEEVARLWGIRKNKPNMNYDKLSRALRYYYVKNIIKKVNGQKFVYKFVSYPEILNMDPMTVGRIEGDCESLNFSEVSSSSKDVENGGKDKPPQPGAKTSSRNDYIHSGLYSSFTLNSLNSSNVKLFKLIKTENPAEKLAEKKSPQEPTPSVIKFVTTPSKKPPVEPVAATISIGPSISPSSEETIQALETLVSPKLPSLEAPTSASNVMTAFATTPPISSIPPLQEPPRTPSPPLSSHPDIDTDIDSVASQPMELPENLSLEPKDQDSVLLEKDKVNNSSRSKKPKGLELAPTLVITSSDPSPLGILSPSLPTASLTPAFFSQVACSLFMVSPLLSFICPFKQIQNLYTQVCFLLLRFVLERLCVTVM", "conditions": "protein: recombinant; tags: N-terminal GST; dsDNA, one strand shown", "method_in_brief": "as §1"}, "ETV2": {"biological_target": "T4, ETV2 (Homo sapiens, UniProt O00321 1-342)", "T4 sequence": "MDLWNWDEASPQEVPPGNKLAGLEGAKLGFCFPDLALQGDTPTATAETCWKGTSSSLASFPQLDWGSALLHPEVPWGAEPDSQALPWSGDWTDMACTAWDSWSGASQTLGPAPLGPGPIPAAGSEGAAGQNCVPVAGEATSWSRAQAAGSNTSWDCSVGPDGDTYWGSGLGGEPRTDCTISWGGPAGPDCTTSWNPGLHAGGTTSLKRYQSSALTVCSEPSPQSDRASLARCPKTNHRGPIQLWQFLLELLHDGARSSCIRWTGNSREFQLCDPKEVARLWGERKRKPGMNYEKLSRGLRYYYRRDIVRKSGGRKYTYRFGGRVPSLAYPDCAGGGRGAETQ", "conditions": "protein: recombinant; tags: N-terminal GST; dsDNA, one strand shown", "method_in_brief": "as §1"}, "ELF3": {"biological_target": "T5, ELF3 (Homo sapiens, UniProt P78545 1-371)", "T5 sequence": "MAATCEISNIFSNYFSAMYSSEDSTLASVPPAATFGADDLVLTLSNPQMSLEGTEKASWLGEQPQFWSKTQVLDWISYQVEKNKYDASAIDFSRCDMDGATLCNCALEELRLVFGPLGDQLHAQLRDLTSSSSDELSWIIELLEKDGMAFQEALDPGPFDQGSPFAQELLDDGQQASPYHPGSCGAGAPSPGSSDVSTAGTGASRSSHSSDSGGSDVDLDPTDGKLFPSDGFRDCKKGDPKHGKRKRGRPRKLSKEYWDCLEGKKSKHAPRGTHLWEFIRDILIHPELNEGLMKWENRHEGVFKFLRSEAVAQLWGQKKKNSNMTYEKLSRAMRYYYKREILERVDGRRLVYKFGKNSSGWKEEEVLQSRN", "conditions": "protein: recombinant; tags: N-terminal GST; dsDNA, one strand shown", "method_in_brief": "as §1"}, "CRX": {"biological_target": "CRX (Homo sapiens, UniProt O43186 1-299)", "sequence (O43186 whole entry)": "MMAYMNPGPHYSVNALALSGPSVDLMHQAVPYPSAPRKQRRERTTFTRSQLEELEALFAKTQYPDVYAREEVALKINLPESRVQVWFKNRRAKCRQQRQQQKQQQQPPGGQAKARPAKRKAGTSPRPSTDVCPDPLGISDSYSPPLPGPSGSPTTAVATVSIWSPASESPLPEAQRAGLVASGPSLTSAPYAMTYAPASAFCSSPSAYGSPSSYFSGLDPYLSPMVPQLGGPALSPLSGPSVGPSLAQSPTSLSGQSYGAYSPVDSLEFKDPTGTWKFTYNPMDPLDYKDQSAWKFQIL", "conditions": "protein: recombinant; tags: N-terminal GST; dsDNA, one strand shown", "method_in_brief": "as §1"}, "ETV1": {"biological_target": "ETV1 (Homo sapiens, UniProt P50549 1-477)", "sequence (P50549 whole entry)": "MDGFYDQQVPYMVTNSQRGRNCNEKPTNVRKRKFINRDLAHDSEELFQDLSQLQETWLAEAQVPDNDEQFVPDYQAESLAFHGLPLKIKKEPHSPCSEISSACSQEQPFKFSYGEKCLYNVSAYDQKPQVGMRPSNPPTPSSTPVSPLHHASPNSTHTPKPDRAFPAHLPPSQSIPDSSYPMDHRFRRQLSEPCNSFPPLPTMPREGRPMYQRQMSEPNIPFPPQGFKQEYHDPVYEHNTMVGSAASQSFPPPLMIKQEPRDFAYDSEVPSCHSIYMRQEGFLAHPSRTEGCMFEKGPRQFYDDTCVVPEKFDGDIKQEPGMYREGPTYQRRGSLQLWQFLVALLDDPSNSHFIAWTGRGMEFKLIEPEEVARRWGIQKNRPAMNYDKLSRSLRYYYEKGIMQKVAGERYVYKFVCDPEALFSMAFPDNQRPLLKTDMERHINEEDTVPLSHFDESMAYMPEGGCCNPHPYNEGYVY", "conditions": "protein: recombinant; tags: N-terminal GST; dsDNA, one strand shown", "method_in_brief": "as §1"}},
  "data": [
    {"sequence": "TTAATG", "values": [
      {"measurement": "binding signal", "setting": "FEV", "result": "1.12 fold enrichment (6-mer frequency, TF over GST control)"},
      {"measurement": "binding signal", "setting": "ETV5", "result": "1.27 fold enrichment (6-mer frequency, TF over GST control)"},
      {"measurement": "binding signal", "setting": "HSF1", "result": "1.89 fold enrichment (6-mer frequency, TF over GST control)"},
      {"measurement": "binding signal", "setting": "SPIC", "result": "1.24 fold enrichment (6-mer frequency, TF over GST control)"},
      {"measurement": "binding signal", "setting": "ELF4", "result": "1.26 fold enrichment (6-mer frequency, TF over GST control)"},
      {"measurement": "binding signal", "setting": "ELK4", "result": "1.21 fold enrichment (6-mer frequency, TF over GST control)"},
      {"measurement": "binding signal", "setting": "ETV2", "result": "1.31 fold enrichment (6-mer frequency, TF over GST control)"},
      {"measurement": "binding signal", "setting": "ELF3", "result": "1.21 fold enrichment (6-mer frequency, TF over GST control)"},
      {"measurement": "binding signal", "setting": "CRX", "result": "2.75 fold enrichment (6-mer frequency, TF over GST control)"},
      {"measurement": "binding signal", "setting": "ETV1", "result": "1.29 fold enrichment (6-mer frequency, TF over GST control)"}
    ]}
  ]
}
